test system: PPARg:RXRa IVT, anti-PPARg (NR concentration 270 nM, RXRa partner concentration 90 nM); assay: PBM binding z-score (relative to random genomic background probes); higher = stronger binding; sequences stand for … in GC…GCGATTGACAGCGTAGAATGAAGG
Method in brief: (§1)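 Ligand-free nuclear receptor dimers were bound for 1 h to custom Agilent 4×180K protein-binding microarrays. Detection used antibodies against each partner (one per run). Binding z-scores rest on regression-normalized fluorescence, with random background probes as the reference.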

Row | Sequence | PBM binding z-score
1 | GCTATTACTTGAAAGGGCAACCGAATGATTCTCG | 0.239
2 | TGTCAAAGTTCAGAGGTAACGTAAGTATCCACAC | 3.54
3 | TGGAGTAGGTTAGGGGCATTCAGAATGGCGTCGA | 3.44
4 | CCTTACGGGTCACTCCAGTTTATAGCATCGGAGT | 3.39
5 | CCGTCTGGGGCAGAAAGGTTACCATACCATCCGG | 0.764
6 | CCTAGTTGGTCAGGAGGGCACACACCGGATATGA | 1.62
7 | TCTATTCGTTGATTAGGGCAACCGAAACAGCGGA | 1.69
8 | GCTGCTAGGTCCGGTTGGTCAGCTAACGGGTACG | -0.34
9 | GGAACGAGGGCAAAGTGGATAGCATCTGTCGACG | 3.72
10 | GCTAGCAGGCCATTTGGGTCTCTCAATGACGGGC | 0.258
11 | ATCGAAAGTTCGAAGGTGAGTATACCCACCCGAA | 0.537
12 | AGAATGAGGTTATTAAAATCAGGGAATTGCGGTC | 2.38
13 | ATCTCTAGGTAACAAGTTCAGTGGAAGAGAGGAC | 3.02
14 | GGAACGAGGGCAAAGTTGAAAGCATCTGTCGACG | 5.08
15 | TCTTTTAGATCAAAGGTTAAGAAAGCCGAAGCCT | 3.01
16 | AGAGCGAGGGCACGCTGAGTTGATAGCAGAGTAG | 1.26
17 | ACTCGGAGGACAAAGGTCTGAGCTACGCCAGTGA | 0.315

test system: PPARg DBDmut:RXRa IVT, anti-PPARg (DBD mutation: PPARg1 K132A/R137A, NR concentration 270 nM, RXRa partner concentration 90 nM); assay: as above
Method in brief: as §1

Row | Sequence | PBM binding z-score
18 | CGAACTAGGGCATCCAGGACAGTGAATACATTGA | 1.33
19 | TCGAATAGGTTAGTCGGGGCATTCAGCCAACATA | -0.355
20 | TCTGGGAGGACACGAAAGGTCAGAGCTCGACATC | 0.0227
21 | CCGAGTAGGTTATGGGGCATACAGGCAACGGTGA | 0.382
22 | CAGCCTAGGTCAGGGCCAGTTTAGGAGGAACGTT | -1.02
23 | TAGCCTAGGTCAAGGGCCAGTATACCACGCGAAC | -0.167
24 | ACTAGTTGGTCAGCTGAGGTCATACACAATTCGG | 1.46
25 | CGTCCAAGGTCAAGGTCAGTCAAAGAGACTCGAA | 1.48
26 | AGTCAAAGTTCGTCTAGGTAACGTAAGATATGCT | 0.664
27 | CGTTAAAGTTCAACTAAGGTAACGTAAAGCACGC | 1.25
28 | ACTTACGGGTCAACGAGGGTATAGCACGCGTATA | 1.66
29 | ATCTCTAAGTAAAGATAGTTCAGTGAATGCAAAT | 0.975
30 | GATACAGGGTCAGCTAGAGGCTAGAGTATGGAAA | -0.0888
31 | CCAGACAGGTGAGAAGGGAACTCAGCCTCGATTA | -0.35
32 | CCTGCTAAGTCAATGGTCAGCTAAAGCAGCTCGC | -1.16
33 | CTACCAAGGTGAACAAGGTCGCTGATTACTATTC | 0.217
34 | CCTGCTAGGTCATGATCAGCTAATCTACAGTATG | 0.5
35 | TCTAGCAGGACAGAGGGTCACTCAAGAGGTACGG | -0.0481
36 | ACTAGCAGGCCAAGTTTGGTTCACTCAAACAAAG | 0.0208
37 | ATCTCTAGCTAACAAGTTCAGTGAAAGAGAGGAC | 0.64

Row | Sequence | PBM binding z-score
38 | TCTATCAGGCCAGAGGGTCACTCAAGAGGTACGG | -0.288
39 | GTACCAAGGTGCATAGGTCGTTGATGAGTAGGCG | -0.485
40 | GCTATTACTTGAAAGGGCAACCGAATGATTCTCG | -0.509
41 | TGTCAAAGTTCAGAGGTAACGTAAGTATCCACAC | 0.775
42 | TGGAGTAGGTTAGGGGCATTCAGAATGGCGTCGA | 1.09
43 | CCTTACGGGTCACTCCAGTTTATAGCATCGGAGT | 0.913
44 | CCGTCTGGGGCAGAAAGGTTACCATACCATCCGG | -1.18
45 | CCTAGTTGGTCAGGAGGGCACACACCGGATATGA | -0.178
46 | TCTATTCGTTGATTAGGGCAACCGAAACAGCGGA | 1.2
47 | GCTGCTAGGTCCGGTTGGTCAGCTAACGGGTACG | -1.47
48 | GGAACGAGGGCAAAGTGGATAGCATCTGTCGACG | 0.652
49 | GCTAGCAGGCCATTTGGGTCTCTCAATGACGGGC | -0.858
50 | ATCGAAAGTTCGAAGGTGAGTATACCCACCCGAA | 0.525
51 | AGAATGAGGTTATTAAAATCAGGGAATTGCGGTC | 0.973
52 | ATCTCTAGGTAACAAGTTCAGTGGAAGAGAGGAC | 0.956
53 | GGAACGAGGGCAAAGTTGAAAGCATCTGTCGACG | -0.45
54 | TCTTTTAGATCAAAGGTTAAGAAAGCCGAAGCCT | 1.08
55 | AGAGCGAGGGCACGCTGAGTTGATAGCAGAGTAG | -0.714
56 | ACTCGGAGGACAAAGGTCTGAGCTACGCCAGTGA | -0.994

test system: PPARg DBDmut IVT, anti-PPARg (DBD mutation: PPARg1 K132A/R137A, NR concentration 270 nM); assay: as above
Method in brief: as §1

Row | Sequence | PBM binding z-score
57 | CGAACTAGGGCATCCAGGACAGTGAATACATTGA | 1.16
58 | TCGAATAGGTTAGTCGGGGCATTCAGCCAACATA | -0.412
59 | TCTGGGAGGACACGAAAGGTCAGAGCTCGACATC | -0.425
60 | CCGAGTAGGTTATGGGGCATACAGGCAACGGTGA | 0.114
61 | CAGCCTAGGTCAGGGCCAGTTTAGGAGGAACGTT | -1.5
62 | TAGCCTAGGTCAAGGGCCAGTATACCACGCGAAC | -0.743
63 | ACTAGTTGGTCAGCTGAGGTCATACACAATTCGG | 1.13
64 | CGTCCAAGGTCAAGGTCAGTCAAAGAGACTCGAA | -0.095
65 | AGTCAAAGTTCGTCTAGGTAACGTAAGATATGCT | 0.773
66 | CGTTAAAGTTCAACTAAGGTAACGTAAAGCACGC | 1.18
67 | ACTTACGGGTCAACGAGGGTATAGCACGCGTATA | 1.29
68 | ATCTCTAAGTAAAGATAGTTCAGTGAATGCAAAT | 1.08
69 | GATACAGGGTCAGCTAGAGGCTAGAGTATGGAAA | -0.495
70 | CCAGACAGGTGAGAAGGGAACTCAGCCTCGATTA | -0.943
71 | CCTGCTAAGTCAATGGTCAGCTAAAGCAGCTCGC | -0.747
72 | CTACCAAGGTGAACAAGGTCGCTGATTACTATTC | 0.423
73 | CCTGCTAGGTCATGATCAGCTAATCTACAGTATG | 0.49
74 | TCTAGCAGGACAGAGGGTCACTCAAGAGGTACGG | -0.462
75 | ACTAGCAGGCCAAGTTTGGTTCACTCAAACAAAG | -0.415
76 | ATCTCTAGCTAACAAGTTCAGTGAAAGAGAGGAC | 1.17

Row | Sequence | PBM binding z-score
77 | TCTATCAGGCCAGAGGGTCACTCAAGAGGTACGG | -0.122
78 | GTACCAAGGTGCATAGGTCGTTGATGAGTAGGCG | -0.265
79 | GCTATTACTTGAAAGGGCAACCGAATGATTCTCG | 0.326
80 | TGTCAAAGTTCAGAGGTAACGTAAGTATCCACAC | 1.39
81 | TGGAGTAGGTTAGGGGCATTCAGAATGGCGTCGA | 0.719
82 | CCTTACGGGTCACTCCAGTTTATAGCATCGGAGT | 0.686
83 | CCGTCTGGGGCAGAAAGGTTACCATACCATCCGG | -1.86
84 | CCTAGTTGGTCAGGAGGGCACACACCGGATATGA | -0.301
85 | TCTATTCGTTGATTAGGGCAACCGAAACAGCGGA | 0.685
86 | GCTGCTAGGTCCGGTTGGTCAGCTAACGGGTACG | -1.49
87 | GGAACGAGGGCAAAGTGGATAGCATCTGTCGACG | 0.661
88 | GCTAGCAGGCCATTTGGGTCTCTCAATGACGGGC | -1.65
89 | ATCGAAAGTTCGAAGGTGAGTATACCCACCCGAA | 0.231
90 | AGAATGAGGTTATTAAAATCAGGGAATTGCGGTC | 0.541
91 | ATCTCTAGGTAACAAGTTCAGTGGAAGAGAGGAC | 1.34
92 | GGAACGAGGGCAAAGTTGAAAGCATCTGTCGACG | -0.356
93 | TCTTTTAGATCAAAGGTTAAGAAAGCCGAAGCCT | 1.12
94 | AGAGCGAGGGCACGCTGAGTTGATAGCAGAGTAG | -1.28
95 | ACTCGGAGGACAAAGGTCTGAGCTACGCCAGTGA | -1.15

Reference: the supplement of paper PMC6555819
